Experimental data: PubChem BioAssay (EPA / NIEHS)
More than one record can exist for a structure, and the calls need not agree. Calls of active or inactive are those of the source. How the source made its calls: active means hit-call score of the fitted dose curve at least 0.9, where 1 is the maximum; inactive means score below 0.9.

Experiment: CCTE_Shafer_MEA_dev_network_spike_peak: CCTE's Neural Network Formation Assay for Mean Number of Electrodes in Network Spike, Shafer Lab (AID 2284049)
Description: CCTE_Shafer_MEA_dev assay is conducted using Axion Biosystems 48 well microelectrode array (MEA) plates and Maestro recording system. Each well of the MEA plate contains a grid of 16 microelectrodes embedded in the culture surface. Electrically active cells, such as neurons, can be cultured over the electrodes, and electrical activity in these cells can be recorded extracellularly. The spontaneous firing of neurons is captured from each electrode on a microsecond timescale providing both temporally and spatially precise data. […] The CCTE_Shafer_MEA_dev assay uses primary cultures of rat cortical neurons. Recordings are made on days post-plating 5, 7, 9 and 12. As these cultures mature over time, neural networks develop functional activity and form cohesive networks in which electrical activity can be highly coordinated. CCTE_Shafer_MEA_dev_network_spike_peak is 1 of 19 assay components of the CCTE_Shafer_MEA_dev assay. It measures the average number of electrodes participating at the peak of a network spike (the peak of a temporally-clustered group of action potential firing across multiple electrodes) during a recording in a microelectrode array (MEA) using Axion Biosystems Maestro 768 channel amplifier with the AxIS adaptive spike detector. To collapse across multiple recordings made on days post-plating 5, 7, 9 and 12, the trapezoidal area-under-the-curve of the component is calculated.Data from the assay component CCTE_Shafer_MEA_dev_network_spike_peak was analyzed into 1 assay endpoint. This assay endpoint, CCTE_Shafer_MEA_dev_network_spike_peak, was analyzed in the negative analysis fitting direction relative to DMSO as the negative control and baseline of activity. Using a type of functional reporter, gain or loss-of-signal activity can be used to understand electrical activity.
On the day prior to culture, each well was coated thoroughly with 150 uL of 0.05% polyethyleneimine (PEI, Sigma Cat P3143) in 50 mM HEPES (Sigma Cat H7523) at a pH of 8. The plate was incubated at 37C for one hour. PEI was rinsed out with 500 uL of sterile water three times. Plates were stored at 4C until the day of culture. This culture was plated at a seeding density of 1.5 x 10^5 cells/well on a 48-well MEA plate, prepared as described above. Cells were administered via a 25 uL media/laminin ([…]; Sigma Cat L2020-1MG) drop directly onto the microelectrode array, as adding the cells with the laminin results in better attachment than pre-coating with laminin. After 2 hours, an additional 475 uL of cortical media was added and the cells returned to the incubator. Exposure starts at day 0 of plating and is continued over twelve days of network development until the experiment is terminated. Cells are fed with fresh medium on DIV 5 and 9, following the recordings on those days. The entire volume of media in the well is exchanged and any vehicle or compound treatment is renewed. Complete details are found in OP-NHEERL/ISTD/SBB/TJS/2015-03-r0 (available on request, email shafer.tim@epa.gov). Measurement of the electrical activity is non-invasive, and recordings can be made from the same plate over multiple different days of the culture. In cortical neurons, this allows for the measurement of extracellular action potentials over the period during which networks form in the MEA plate.

Row | Structure (SMILES) | outcome | AC50
1 | OC[C@@H](O)[C@@H](O)[C@H](O)[C@H](O)CO | inactive | –
2 | CCCc1cc(=O)[nH]c(=S)[nH]1 | inactive | 23 µM (active)
3 | CC(C)c1ccc(C(=O)N=C(N)N)cc1S(C)(=O)=O | inactive | –
4 | O=c1[nH]cc(F)c(=O)[nH]1 | – | 1.2 µM (active)
5 | C[Si]1(C)O[Si](C)(C)O[Si](C)(C)O[Si](C)(C)O1 | inactive | –
6 | Cc1cc(=O)[nH]c(=S)[nH]1 | inactive | –
7 | FC(F)(F)C(F)(F)C(F)(F)C(F)(F)C(F)(F)C(F)(F)CCI | inactive | –
8 | C=CCc1ccc(O)c(OC)c1 | inactive | –
9 | CC(=O)Oc1ccccc1C(=O)O | inactive | –
